Among the data in PubChem BioAssay (NCI) are growth values, retold here.

The panel holds about 83,000 compounds, 20% with a hit somewhere; the sample as a whole holds those more often.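 Compound tested at a single concentration for 48 hours in 96-well plates; a percent growth value below 10 was scored as active.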 A number with no mark means an inactive call. Active and inactive are the calls of the source.

Test systems include RPMI-8226 leukemia; OVCAR-8 ovarian; OVCAR-5 ovarian; OVCAR-4 ovarian; SK-OV-3 ovarian; IGROV1 ovarian; OVCAR-3 ovarian; HS 578T breast; NCI/ADR-RES ovarian.
What all share (experiment): NCI-60 one-dose screen, 48 h (100 = growth as untreated, 0 = no growth, -100 = all killed)
Conditions in all cases: 10 µM unless noted

With `COc1cc(/C=N/NC(=O)c2cnn3c2NC(c2ccccc2)C3)ccc1OCc1ccccc1` (stereo not given), the growth in the assay on RPMI-8226 leukemia was 43.7%; in the assay with OVCAR-8 ovarian, 2.7% (active); in the assay with OVCAR-5 ovarian, 33.2%; in the assay on OVCAR-4 ovarian, -21.9% (active); in the assay on SK-OV-3 ovarian it was 18.9%; in the assay on IGROV1 ovarian, 12.2%. Also, the growth with OVCAR-3 ovarian was -63.4% (active); in the assay with HS 578T breast it was -1.22% (active); in the assay with NCI/ADR-RES ovarian, 35%.

With `O=C1C=CC(=O)N1c1cccc(Cl)c1`, the growth with RPMI-8226 leukemia was 95.6%; with OVCAR-8 ovarian, 107%; with OVCAR-5 ovarian it was 111%; with SK-OV-3 ovarian it was 108%; in the assay with IGROV1 ovarian it was 117%; in the assay with OVCAR-3 ovarian, 90.1%. The growth is 113% in the assay on HS 578T breast and 98.3% in the assay with NCI/ADR-RES ovarian.

As for `O=C(/C=C/c1c(-c2ccc(Cl)cc2)nn(-c2ccccc2)c1C(F)(F)F)c1ccc(Cl)cc1`, the growth is 77.8% in the assay on OVCAR-8 ovarian; 102% with OVCAR-5 ovarian; 82.7% with SK-OV-3 ovarian; 102% in the assay with IGROV1 ovarian; 95.3% in the assay with OVCAR-3 ovarian; 92.2% in the assay on HS 578T breast. Also, the growth with NCI/ADR-RES ovarian was 97.4%.

For `COc1ccc(-c2nc(S(=O)(=O)c3ccccc3)c(S(=O)CC(=O)N3CCC(C)CC3)o2)cc1` (stereo not given), the growth was 33.9% in the assay on OVCAR-8 ovarian; 48% in the assay with OVCAR-5 ovarian; 28.8% in the assay on OVCAR-4 ovarian; 92.2% with SK-OV-3 ovarian; 25.6% with IGROV1 ovarian; -42.6% (active) in the assay on OVCAR-3 ovarian. The growth was 77.7% in the assay on HS 578T breast and 59.7% with NCI/ADR-RES ovarian.

For `O=C(C1CCC1)N1N=C(c2ccc(-n3ccc(C(F)(F)F)n3)cc2)CC1c1ccc[nH]1` (stereo not given), the growth in the assay with RPMI-8226 leukemia is 63.2%; in the assay on OVCAR-8 ovarian, 95.4%; in the assay with OVCAR-5 ovarian, 94.8%; in the assay with OVCAR-4 ovarian, 112%; with SK-OV-3 ovarian it was 133%; with IGROV1 ovarian it was 99.6%. The growth was 107% in the assay with OVCAR-3 ovarian, 101% in the assay with HS 578T breast and 95.5% in the assay with NCI/ADR-RES ovarian.

For the compound `COc1cc(-c2cc(-c3ccc(N(C)C)cc3)nc(N3CCOCC3)c2C#N)cc(OC)c1OC`, the growth is 9.28% (active) in the assay on RPMI-8226 leukemia; 22.4% in the assay with OVCAR-8 ovarian; 37.9% with OVCAR-5 ovarian; 55.9% in the assay on SK-OV-3 ovarian; 42.2% with IGROV1 ovarian; 87.9% with OVCAR-3 ovarian. Further, the growth in the assay with HS 578T breast is 77.9%; in the assay on NCI/ADR-RES ovarian it was 4.22% (active).

With `CC(C)(C)c1ccc(NS(=O)(=O)c2ccc3nc(NC(=O)c4cnccn4)[nH]c3c2)cc1`, the growth is 24.3% in the assay with RPMI-8226 leukemia; 45.6% with OVCAR-8 ovarian; 57% in the assay on OVCAR-5 ovarian; 37% in the assay with OVCAR-4 ovarian; 53.5% in the assay on SK-OV-3 ovarian; 37.4% in the assay on IGROV1 ovarian. Moreover, the results for the growth in the assay on OVCAR-3 ovarian, in the assay with HS 578T breast and in the assay on NCI/ADR-RES ovarian were -12.3% (active), -1.91% (active) and 30.6%, respectively.

Turning to `O=[N+]([O-])c1ccc(N=Nc2cc(S(=O)(=O)O)c3cccc(S(=O)(=O)O)c3c2O)cc1`, the growth in the assay on RPMI-8226 leukemia was 104%; with OVCAR-8 ovarian, 108%; with OVCAR-5 ovarian, 113%; with SK-OV-3 ovarian it was 102%; with IGROV1 ovarian it was 72.8%; in the assay with OVCAR-3 ovarian it was 121%. Also, the growth in the assay with HS 578T breast was 130%; in the assay on NCI/ADR-RES ovarian, 104%.

Regarding `CCN(CC)c1ccc(/C=N/NC(=O)CSc2nc3ccccc3c(=O)n2Cc2ccc(S(N)(=O)=O)cc2)c(O)c1`, the growth in the assay on RPMI-8226 leukemia was 17.1%; in the assay on OVCAR-8 ovarian it was 20.4%; with OVCAR-5 ovarian, 45%; in the assay on OVCAR-4 ovarian it was 12.6%; with SK-OV-3 ovarian, 21.6%; in the assay on IGROV1 ovarian, 26.4%. Besides, the growth with OVCAR-3 ovarian was 15%; with HS 578T breast it was 63%; in the assay with NCI/ADR-RES ovarian, 87.2%.

Turning to `COc1cc(/C=C\c2cc(OC)c(OC)c(OC)c2)cc(NC(=O)/C=C/c2cc(OC)c(OC)c(OC)c2)c1OC`, the growth is 45% in the assay on RPMI-8226 leukemia; 56.6% in the assay with OVCAR-8 ovarian; 77.3% in the assay with OVCAR-5 ovarian; 50.8% with SK-OV-3 ovarian; 52.8% with IGROV1 ovarian; 51.1% in the assay with OVCAR-3 ovarian. Also, the results for the growth with HS 578T breast and in the assay on NCI/ADR-RES ovarian were 68.6% and 17.8%, respectively.

In the case of `N#CC1C(C#N)C(C(=O)c2ccc(Br)cc2)N2c3ccccc3C=CC12` (stereo not given), the growth in the assay with OVCAR-8 ovarian was 90.9%; in the assay with OVCAR-5 ovarian it was 55.2%; in the assay with OVCAR-4 ovarian, 43.7%; with SK-OV-3 ovarian, 79.4%; in the assay with IGROV1 ovarian it was 39.7%; with OVCAR-3 ovarian it was 75.5%. Besides, the figures for the growth with HS 578T breast and with NCI/ADR-RES ovarian were 77.6% and 64.1%, respectively.

Regarding `CCOC(=O)/C(C#N)=C1/NNC(=Nc2cccnc2)S1`, the growth in the assay on RPMI-8226 leukemia was 107%; in the assay with OVCAR-8 ovarian, 92.2%; in the assay with OVCAR-5 ovarian it was 102%; with OVCAR-4 ovarian, 100%; in the assay with SK-OV-3 ovarian, 85.7%; in the assay with IGROV1 ovarian, 111%. The growth with OVCAR-3 ovarian was 101%; in the assay on HS 578T breast, 96.7%; in the assay on NCI/ADR-RES ovarian it was 105%.
